This passage reports growth results from PubChem BioAssay (NCI).

About 83,000 compounds went through this panel and 20% of them were active in at least one assay; those are over-represented in the sample as a whole.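 Compound tested at a single concentration for 48 hours in 96-well plates; a percent growth value below 10 was scored as active.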 A number with no mark means an inactive call. Activity calls are given as the source filed them.

The subject of this experiment is HL-60(TB) leukemia. Put plainly: NCI-60 one-dose screen, 48 h (100 = growth as untreated, 0 = no growth, -100 = all killed). Particulars: 10 µM unless noted.
Take `O=C(O)c1ccc(-c2ccc(/C=N/Nc3nc(Nc4ccccc4)nc(N4CCCCC4)n3)o2)cc1`: the growth is 66.4%. Regarding `C=CCOc1ccc2c(c1)CC[C@@H]1[C@@H]2CC[C@@]2(C)[C@H]1CC[C@]2(C)O`, the growth is 74.6%.

For the compound `CC(=O)Cc1cccnc1`, the growth was 82.4%. Take `COc1cc(/C=C/C(=O)c2ccc(-n3cc(CN4CCN(c5cc6c(cc5F)c(=O)c(C(=O)O)cn6C5CC5)CC4)nn3)cc2)cc(OC)c1OC`: the growth was 98.8%. Regarding `Cc1[nH]n(-c2cccc(Cl)c2)c(=O)c1/C=C1\C=Nc2ccc(Br)cc21`, the growth was 38.5%. Take `CCN(CC)CCCC(C)N/C(c1cccc(OC)c1)=c1\c(=O)[nH]n(-c2c3ccccc3nc3ccccc23)c(=O)\c1=C(/NC(C)CCCN(CC)CC)c1cccc(OC)c1` (stereo not given): the growth is -43.5% (active). For the compound `O=[N+]([O-])c1cccc(N=Cc2ccc3c(c2)OCO3)c1`, the growth was 98.5%. With `Cc1nc2ccccc2c(/C=C/c2ccc(F)cc2)c1C(=O)/C=C/c1ccccc1`, the growth was 7.37% (active).

For the compound `CCC(C)(C)C(=O)O[C@H]1C[C@@H](C)C=C2C=C[C@H](C)[C@H](CC[C@@H]3C[C@@H](O)CC(=O)O3)[C@H]21`, the growth was 77.1%. In the case of `CCCCCCCCCCCC1=NCCCN1CCCC` it was 104%; in that of `CCC(CC)NCC(C)(C)O`, 97.7%. In the case of `COc1cc(-c2nc(C(=O)NCC(=O)NO)nn2-c2ccc(Cl)cc2)cc(OC)c1OC` it was 97.4%. Consider `O=C1NC(=O)/C(=C/c2ccc(Cl)cc2Cl)N1`, for which the growth was 97%. On to `COc1cc(/C=N/NC(=O)c2cnn3c2NC(c2ccccc2)C3)cc(OC)c1OC` (stereo not given), for which the growth was 81.1%. With `CCCCC(CC)OC(=O)C(Br)CC` (stereo not given), the growth was 99.6%. In the case of `Cc1ccc(-c2nc3c(c(-c4ccccc4)nn3-c3ccccc3)c(-c3ccc(O)cc3)c2C#N)cc1`, the growth is 33%. The same measure for `COc1ccc(C(=O)Cn2c(C(=O)c3ccc(Cl)cc3)nc3ccccc32)cc1`: 42.2%; for `CCN1CCN(Cc2ccc(NC(=O)Nc3cccc(-n4ccc5c(NC(=O)c6ccccc6)nccc54)c3)cc2C(F)(F)F)CC1`: 112%. Consider `O=C(Nc1ccc(Oc2ccc(F)cc2)c(Cl)c1)c1cccnc1`, for which the growth is 83.2%. Consider `Fc1ccc2[nH]c3c(NCCCN4CCOCC4)ncnc3c2c1`, for which the growth is 109%. With `CCCCCCCC/C=C\CCCCCCCCOc1ccc(CC(=O)NCC[N+]2(C)CCCC2)cc1`, the growth is -31.6% (active). The same measure for `COC(=O)c1ccc(-n2cc(CCCOS(=O)(=O)c3ccc(F)cc3)nn2)cc1`: 99.6%. As to `COc1ccc(C2OC(c3cc(-c4cc5ccccc5o4)nn3-c3ccccc3)=NN2C(C)=O)cc1` (stereo not given), the growth is 84.3%. The same measure for `COc1cc2c(c(O)c1Cl)C(=O)c1c(O)cc(C[C@H](C)O)cc1[C@H]2[C@H]1c2cc(C[C@H](C)O)cc(O)c2C(=O)c2c1cc(OC)c(Cl)c2O`: 1.89% (active); for `O=C1OC(c2ccc(-c3ccccc3)cc2)=C/C1=C/C=C/c1ccccc1`: 90.5%; for `CS(=O)(=O)c1ccc(-c2[nH]c3ccc(F)cc3c2/C=N/O)cc1`: 101%.

In the case of `CN(C)c1ccc(/C=C2\C=C(c3ccccc3)N(CCc3ccccc3)C2=O)cc1`, the growth is 74.5%. In the case of `CC(=O)O[C@H]1CC2CCC3C(CC[C@@]4(C)C3C[C@H]([N+]3(C)CCCCC3)[C@@H]4OC(C)=O)[C@@]2(C)C[C@@H]1N1CCCCC1` (stereo not given in full), the growth was 107%.

For `CCCCN(CCCC)c1ccc(C(=NC(C)CCCN(CC)CC)c2ccc(N(C)C)cc2)cc1` (stereo not given), the growth was -32.1% (active).

On to `COC(=O)c1c2c(c(C)[n+]([O-])c1C)C(=O)C=C(NCc1cccc(Cl)c1)C2=O`, for which the growth was -31.8% (active).

With `CC(C)N(C(=O)c1ccccc1)C(C)C`, the growth was 100%. For `CNS(=O)(=O)Oc1ccc(-c2sc3cc(OS(=O)(=O)NC)ccc3c2C(=O)c2ccc(OCCN3CCCCC3)cc2)cc1`, the growth is 94.8%. The same measure for `COc1ccc(/C(C#N)=C/c2ccccc2OC)cc1`: -0.826% (active). Consider `C#CCN(CCCOc1ccc(Cl)cc1Cl)CCCSC(=O)CCCCCN1/C(=C\C=C2/CCCC(/C=C/C3=[N+](CCCCCC(=O)[O-])c4ccccc4C3(C)C)=C2Cl)C(C)(C)c2ccccc21`, for which the growth is -44.2% (active).

With `O=P(OCCCl)(OCCCl)C(O)c1ccccc1Cl` (stereo not given), the growth was 96.2%. In the case of `CCCc1cn(CC(=O)Nc2nc3ccccc3s2)nn1`, the growth was 101%.

In the case of `Cc1ccc(S(=O)(=O)CCCl)cc1`, the growth is 91.7%.

As for `COc1cc(NC(C)CCCN)c2ncccc2c1Oc1ccc(Cl)cc1` (stereo not given), the growth is 94.8%. As to `[N-]=[N+]=Nc1ncc(-c2ccc(C(F)(F)F)cc2)c(NC2CCCCCC2)n1`, the growth is -14.7% [100 µM] (active). `CC1(/C=C/c2ccc(-c3ccccc3)cc2)CCn2cnc3ncnc(c32)N1O` (stereo not given): the growth was 2.02% (active).
